Data on 40 compounds can be found in PubChem BioAssay AID652015 (National Center for Advancing Translational Sciences (NCATS), 2013).

Inconclusive results are not listed. Where a call stands in place of a potency, no number is given. The source made the active and inactive calls. The call rests on the fitted dose curve; in most records, active means well fitted inhibition curve with a large enough effect; inconclusive means small, poorly fitted or top-dose-only effect; inactive means no such curve, though single readings can be large or run the other way.

Chain of Coelenterazine h 2-monooxygenase (Renilla reniformis) (P27652 whole entry, looked up): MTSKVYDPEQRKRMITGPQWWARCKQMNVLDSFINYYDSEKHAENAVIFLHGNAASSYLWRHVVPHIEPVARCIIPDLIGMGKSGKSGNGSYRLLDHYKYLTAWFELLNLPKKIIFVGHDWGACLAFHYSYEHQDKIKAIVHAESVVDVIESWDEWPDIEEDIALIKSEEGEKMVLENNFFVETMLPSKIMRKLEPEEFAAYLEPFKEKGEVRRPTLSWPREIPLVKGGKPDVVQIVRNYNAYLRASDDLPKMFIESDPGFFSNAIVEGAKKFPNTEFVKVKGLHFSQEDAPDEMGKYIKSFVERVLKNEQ

This assay concerns the target Coelenterazine h 2-monooxygenase (Renilla reniformis) (UniProt P27652). The experiment in a line: qHTS Assay for Inhibitors of Sea Pansy Luciferase from the GSK Published Protein Kinase Inhibitor Set. The conditions noted are these: purified Renilla luciferase, luminescence; series mostly up to 57.5 µM. From the text:
FLuc (firefly luciferase) is the prototypical bioluminescent reporter gene from Photinus pyralis.[1] The enzyme catalyzes the oxidation luciferin via luciferin-AMP to produce light. FLuc is used in cell-based reporter gene-based assays for screening small molecule chemical libraries. However, small molecule luciferase inhibitors present in most large chemical libraries are often enriched in the output of high throughput screens using this reporter sometimes complicating interpretation and candidate selection.
RLuc is a bioluminescent reporter gene luciferase from Renilla reniformis, also known as the sea pansy. RLuc uses the luciferin substrate coelenterazine. RLuc is often used in combination with the nonhomologous luciferase FLuc (firefly luciferease) as a trasfection or pathway normalization control. Recently, non-homologous reporters have been described for high throughput screening 'coincidence' reporter gene strategies.
1. Fan F, Wood KV (2007) Bioluminescent assays for high-throughput screening. Assay Drug Dev Technol 5: 127-136.
2. Thorne N, Inglese J, Auld DS (2010) Illuminating insights into firefly luciferase and other bioluminescent reporters used in chemical biology. Chem Biol 17: 646-657.
3. […] Chem Biol 19: 1060-1072.
4. Michelini E, Cevenini L, Mezzanotte L, Coppa A, Roda A (2010) Cell-based assays: fuelling drug discovery. Anal Bioanal Chem 398: 227-238.
5. Cheng KC, Inglese J (2012) A coincidence reporter-gene system for high-throughput screening. Nat Methods 9: 937.
Biochemical renilla luciferase enzyme assay
NCGC Assay Protocol Summary:
Reagents: 50mM Tris acetate, pH 7.5; 100uM NaCl; 5uM Coelenterazine H (Promega #S2011); 0.01% Tween-20; 0.05% BSA; 1nM R. reniformis luciferase (Nanolight Technologies #314)
Control compounds used were a known renilla luciferase inhibitor BTS (Tocris Biosciences #1870) and DMSO.
Three microliters containing renilla luciferase substrate in buffer (final concentrations: 50mM Tris acetate, pH 7.5, 100uM NaCl, 0.01% Tween-20, 0.05% BSA, 5uM coelenterazine h) are dispensed into each well of a Greiner white, solid-bottom 1536-well format plate using a flying reagent dispenser (FRD). These assay plates were then treated with 23nL of compound or DMSO using a Kalypsys pin tool, which allows for delivery of a 7-point interplate titration of each compound to the assay plate (quantitative HTS), with final compound concentrations ranging from approximately 60uM to 300pM. One microliter of renilla luciferase in 50mM Tris-acetate buffer was then delivered by FRD to each well for a final enzyme concentration of 1nM. Luciferase activity was then measured using an Envision plate reader (PerkinElmer), with an average incubation time of 2 min.
A general note: Quantitative high-throughput screening tests each substance at several concentrations.
Consider `O=C(Nc1ccc(Oc2ccc3nc(NC(=O)c4ccco4)[nH]c3c2)cc1)Nc1cc(C(F)(F)F)ccc1F`, for which the Potency result was “inactive”.
As to `CN(c1ccc(NC(=O)NCCN2CCOCC2)cc1)c1ccnc(Nc2ccc(CS(C)(=O)=O)cc2)n1`, the Potency entry was “inactive”.
Under `CN(c1ccc(NC(=O)Nc2c(Cl)cccc2Cl)cc1)c1ccnc(Nc2cccc(CS(C)(=O)=O)c2)n1` stands “inactive”; under `FC(F)(F)c1cccc(-c2nn3ncccc3c2-c2ccnc(Nc3ccc4c(c3)OCCO4)n2)c1`, “inactive”; under `COc1cc(N2CCN(C(C)C)CC2)ccc1Nc1nc(Nc2ccc(F)cc2C(=O)NCC(O)CO)c2cc[nH]c2n1` (stereo not given), “inactive”.
On to `CN(c1ccc(NC(=O)Nc2ccc(OC(F)(F)F)cc2)cc1)c1ccnc(Nc2cccc(S(N)(=O)=O)c2)n1`, for which the Potency entry is “inactive”.
Under `Cn1c(-c2nonc2N)nc2cnccc21` stands “inactive”.
As to `FC(F)(F)CNc1nccc(-c2cnn3ncccc23)n1`, the Potency result was “inactive”.
Under `OCCCNc1nccc(-c2c(-c3ccc(F)cc3)nn3cc(C(F)(F)F)ccc23)n1` stands “inactive”.
For `CS(=O)(=O)CCNCc1ccc(-c2ccc3ncnc(Nc4ccc(OCc5cccc(F)c5)c(C(F)(F)F)c4)c3c2)o1` the value was “inactive”; for `N#Cc1ccc2c(-c3ccnc(NC4CC4)n3)c(-c3ccc(F)cc3)nn2c1`, “inactive”.
Under `COc1cccc(-n2ncc3c(NN=Cc4ccc(S(C)(=O)=O)cc4)ncnc32)c1` stands “inactive”; under `COc1cccc(-c2c[nH]c3c(NN=Cc4ccncc4)ncnc23)c1`, “inactive”.
Consider `Nc1nccc(-c2c(-c3ccc(F)cc3)nn3cc(C(F)(F)F)ccc23)n1`, for which the Potency entry was “inactive”.
With `COC(=O)Nc1nc2ccc(Oc3ccc(NC(=O)Nc4ccccc4)cc3)cc2[nH]1`, the Potency result is “inactive”.
Regarding `c1ccc(Nc2ncc(-c3ccccc3)o2)cc1`, the Potency entry was “inactive”.
`CC(C)(C)c1ccc(Oc2nccc(-c3c(-c4ccc(F)cc4)ncn3C3CCNCC3)n2)cc1`: the Potency result is “inactive”.
Take `Fc1ccc(-c2cc(-c3cn[nH]c3-c3ccccn3)ccn2)cc1`: the Potency entry is “inactive”.
For `COc1ccc(CNC(=O)c2ccc(-c3cc(-c4nnc(C)o4)ccc3C)cc2)cc1`, the Potency result is “inactive”.
As for `Fc1ccc(-c2ncn(C3CCNCC3)c2-c2ccnc(Oc3cccc(F)c3)n2)cc1`, the Potency entry was “inactive”.
Under `COc1cc(C)c(N(C)C(=O)CN(C)C)cc1Nc1nc(Nc2cccc(F)c2C(N)=O)c2cc[nH]c2n1` stands “inactive”; under `Nc1nonc1-c1nc2cnccc2n1C1CC1`, “inactive”; under `c1ccc(-c2[nH]ncc2-c2ccnc(-c3ccc(OCCN4CCOCC4)cc3)c2)nc1`, “inactive”.
On to `Cc1cc(-c2ccco2)cc(C)c1C=Cc1cncc(-c2nn[nH]n2)c1`, for which the Potency result is “inactive”.
Under `N#Cc1c(NC(=O)c2cccc3ccccc23)sc2c1CCCC2` stands “inactive”; under `COc1ccc2cc(-c3c(-c4ccncc4)nc(-c4ccc(S(C)=O)cc4)n3C)ccc2c1` (stereo not given), “inactive”; under `CNC(=O)c1cncc(C=Cc2ccccc2Cl)c1`, “inactive”.
Turning to `NC(=O)c1ccc2c(-c3ccnc(NCCCO)n3)c(-c3ccc(F)cc3)nn2c1`, the Potency entry is “inactive”.
For `CCNC(=O)OC1CNC(C#Cc2cc3ncnc(Nc4ccc(OCc5cccc(F)c5)c(Cl)c4)c3s2)C1` (stereo not given) the value was “inactive”.
Under `Fc1cccc(COc2ccc(Nc3ncnc4cc(-c5ccc[nH]5)sc34)cc2Cl)c1` stands “inactive”.
For `CCn1c(-c2nonc2N)nc2c(C#CC(C)(C)O)ncc(OCC3CCNCC3)c21` the value was “inactive”; for `NS(=O)(=O)c1cccc(Nc2cc(-c3ccc(F)cc3)[nH]n2)c1`, “inactive”; for `CC(C)c1ccc(Nc2nccc(-c3cnn4ncccc34)n2)cc1`, “inactive”.
As to `COc1cc2c(cc1Nc1nc(Nc3ccsc3C(N)=O)c3cc[nH]c3n1)N(C(=O)CN(C)C)CCC2(C)C`, the Potency entry was “inactive”.
Under `CCN1CCC(CC(=O)Nc2n[nH]c3nnc(-c4cccc(F)c4F)cc23)CC1` stands “inactive”; under `CNC(=O)c1ncccc1Nc1nc(Nc2cc3c(cc2OC)CCCN3C(=O)CN(C)C)nc2[nH]ccc12`, “inactive”; under `c1cnn2ncc(-c3ccnc(Nc4ccc5c(c4)OCCO5)n3)c2c1`, “inactive”.
For `Cc1nn(C)c2cc(N(C)c3ccnc(Nc4cccc(S(N)(=O)=O)c4)n3)ccc12` the value was “inactive”.
Under `CCn1cc(-c2ccnc3[nH]ccc23)c(-c2cccc(NC(=O)Nc3ccc(OCc4ccccc4)cc3)c2)n1` stands “inactive”; under `CC(Oc1cc(-n2cnc3ccc(OCC(O)CO)cc32)sc1C(N)=O)c1ccccc1Cl` (stereo not given), “inactive”.
